According to ChEMBL document CHEMBL1961873, “Compounds: GSK PKIS; Assays: Nanosyn kinase panel” (2012):

What was measured:
[1] = molecular target: Tyrosine-protein kinase Fyn (Homo sapiens) (UniProt P06241); details: at 1 µM
[2] = molecular target: Tyrosine-protein kinase HCK (Homo sapiens) (UniProt P08631); details: at 0.1 µM
[3] = molecular target: Tyrosine-protein kinase HCK (Homo sapiens) (UniProt P08631); details: at 1 µM
[4] = molecular target: Insulin-like growth factor 1 receptor (Homo sapiens) (UniProt P08069); details: at 0.1 µM
[5] = molecular target: Insulin-like growth factor 1 receptor (Homo sapiens) (UniProt P08069); details: at 1 µM
[6] = molecular target: Insulin receptor (Homo sapiens) (UniProt P06213); details: at 0.1 µM
[7] = molecular target: Insulin receptor (Homo sapiens) (UniProt P06213); details: at 1 µM
[8] = molecular target: Insulin receptor-related protein (Homo sapiens) (UniProt P14616); details: at 0.1 µM
[9] = molecular target: Insulin receptor-related protein (Homo sapiens) (UniProt P14616); details: at 1 µM
[10] = molecular target: T1, Tyrosine-protein kinase ITK/TSK (Homo sapiens) (UniProt Q08881); details: at 0.1 µM
T1 sequence (whole entry): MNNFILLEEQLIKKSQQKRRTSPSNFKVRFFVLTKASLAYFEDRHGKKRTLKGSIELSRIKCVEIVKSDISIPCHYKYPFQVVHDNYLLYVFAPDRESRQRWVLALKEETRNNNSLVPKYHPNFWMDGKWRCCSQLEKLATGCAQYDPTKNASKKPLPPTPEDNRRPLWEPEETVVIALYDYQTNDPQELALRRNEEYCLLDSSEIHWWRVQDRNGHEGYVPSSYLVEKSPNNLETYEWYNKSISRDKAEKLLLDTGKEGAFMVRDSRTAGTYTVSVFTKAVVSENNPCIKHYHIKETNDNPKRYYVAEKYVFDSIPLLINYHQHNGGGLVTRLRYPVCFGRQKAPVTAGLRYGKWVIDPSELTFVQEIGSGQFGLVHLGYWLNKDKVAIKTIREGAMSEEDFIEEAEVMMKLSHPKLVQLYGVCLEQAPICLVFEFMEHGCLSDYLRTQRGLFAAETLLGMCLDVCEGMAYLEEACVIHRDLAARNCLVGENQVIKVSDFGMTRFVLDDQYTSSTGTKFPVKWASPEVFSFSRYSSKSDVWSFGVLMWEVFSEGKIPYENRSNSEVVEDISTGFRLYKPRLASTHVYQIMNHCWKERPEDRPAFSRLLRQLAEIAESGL

[11] = molecular target: T1, Tyrosine-protein kinase ITK/TSK (Homo sapiens); details: at 1 µM
[12] = molecular target: Tyrosine-protein kinase JAK1 (Homo sapiens) (UniProt P23458); details: at 0.1 µM
[13] = molecular target: Tyrosine-protein kinase JAK1 (Homo sapiens) (UniProt P23458); details: at 1 µM
[14] = molecular target: Tyrosine-protein kinase JAK2 (Homo sapiens) (UniProt O60674); details: at 0.1 µM
[15] = molecular target: Tyrosine-protein kinase JAK2 (Homo sapiens) (UniProt O60674); details: at 1 µM
[16] = molecular target: T2, Tyrosine-protein kinase JAK3 (Homo sapiens) (UniProt P52333); details: at 0.1 µM
T2 sequence (whole entry): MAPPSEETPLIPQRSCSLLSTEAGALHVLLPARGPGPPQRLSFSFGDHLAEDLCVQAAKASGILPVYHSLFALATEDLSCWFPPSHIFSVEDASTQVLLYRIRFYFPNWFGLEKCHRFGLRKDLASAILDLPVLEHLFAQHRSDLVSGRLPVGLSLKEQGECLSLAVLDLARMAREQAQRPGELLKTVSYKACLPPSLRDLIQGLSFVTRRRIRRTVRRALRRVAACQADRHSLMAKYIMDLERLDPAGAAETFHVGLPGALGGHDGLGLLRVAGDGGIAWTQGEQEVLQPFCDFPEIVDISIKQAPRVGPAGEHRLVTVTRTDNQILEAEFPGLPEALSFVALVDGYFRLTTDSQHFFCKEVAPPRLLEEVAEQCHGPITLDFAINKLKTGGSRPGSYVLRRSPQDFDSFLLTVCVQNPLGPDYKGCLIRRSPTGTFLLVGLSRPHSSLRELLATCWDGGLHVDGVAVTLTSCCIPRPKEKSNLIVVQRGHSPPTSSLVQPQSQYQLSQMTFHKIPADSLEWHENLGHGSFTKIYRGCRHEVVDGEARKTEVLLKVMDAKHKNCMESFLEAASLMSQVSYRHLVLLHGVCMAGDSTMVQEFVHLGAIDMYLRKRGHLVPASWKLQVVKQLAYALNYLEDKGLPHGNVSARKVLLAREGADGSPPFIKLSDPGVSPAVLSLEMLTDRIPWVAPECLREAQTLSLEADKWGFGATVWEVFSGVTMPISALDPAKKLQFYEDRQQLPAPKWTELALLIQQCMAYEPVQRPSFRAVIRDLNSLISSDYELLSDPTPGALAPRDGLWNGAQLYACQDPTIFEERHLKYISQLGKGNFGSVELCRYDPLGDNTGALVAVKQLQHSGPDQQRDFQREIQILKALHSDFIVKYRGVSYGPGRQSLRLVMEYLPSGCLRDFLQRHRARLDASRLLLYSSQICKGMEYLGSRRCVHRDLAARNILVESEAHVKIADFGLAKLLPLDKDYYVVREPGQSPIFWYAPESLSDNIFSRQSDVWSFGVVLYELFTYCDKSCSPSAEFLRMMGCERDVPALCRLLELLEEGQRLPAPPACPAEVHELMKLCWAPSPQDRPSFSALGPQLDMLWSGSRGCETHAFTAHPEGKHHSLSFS

[17] = molecular target: T2, Tyrosine-protein kinase JAK3 (Homo sapiens); details: at 1 µM
[18] = molecular target: Vascular endothelial growth factor receptor 2 (Homo sapiens) (UniProt P35968); details: at 0.1 µM
[19] = molecular target: Vascular endothelial growth factor receptor 2 (Homo sapiens) (UniProt P35968); details: at 1 µM
[20] = molecular target: Mast/stem cell growth factor receptor Kit (Homo sapiens) (UniProt P10721); details: at 0.1 µM;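 note: values are mean inhibition of KIT, from the GSK PKIS dataset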
Sequence of Mast/stem cell growth factor receptor Kit (Homo sapiens) (P10721 whole entry): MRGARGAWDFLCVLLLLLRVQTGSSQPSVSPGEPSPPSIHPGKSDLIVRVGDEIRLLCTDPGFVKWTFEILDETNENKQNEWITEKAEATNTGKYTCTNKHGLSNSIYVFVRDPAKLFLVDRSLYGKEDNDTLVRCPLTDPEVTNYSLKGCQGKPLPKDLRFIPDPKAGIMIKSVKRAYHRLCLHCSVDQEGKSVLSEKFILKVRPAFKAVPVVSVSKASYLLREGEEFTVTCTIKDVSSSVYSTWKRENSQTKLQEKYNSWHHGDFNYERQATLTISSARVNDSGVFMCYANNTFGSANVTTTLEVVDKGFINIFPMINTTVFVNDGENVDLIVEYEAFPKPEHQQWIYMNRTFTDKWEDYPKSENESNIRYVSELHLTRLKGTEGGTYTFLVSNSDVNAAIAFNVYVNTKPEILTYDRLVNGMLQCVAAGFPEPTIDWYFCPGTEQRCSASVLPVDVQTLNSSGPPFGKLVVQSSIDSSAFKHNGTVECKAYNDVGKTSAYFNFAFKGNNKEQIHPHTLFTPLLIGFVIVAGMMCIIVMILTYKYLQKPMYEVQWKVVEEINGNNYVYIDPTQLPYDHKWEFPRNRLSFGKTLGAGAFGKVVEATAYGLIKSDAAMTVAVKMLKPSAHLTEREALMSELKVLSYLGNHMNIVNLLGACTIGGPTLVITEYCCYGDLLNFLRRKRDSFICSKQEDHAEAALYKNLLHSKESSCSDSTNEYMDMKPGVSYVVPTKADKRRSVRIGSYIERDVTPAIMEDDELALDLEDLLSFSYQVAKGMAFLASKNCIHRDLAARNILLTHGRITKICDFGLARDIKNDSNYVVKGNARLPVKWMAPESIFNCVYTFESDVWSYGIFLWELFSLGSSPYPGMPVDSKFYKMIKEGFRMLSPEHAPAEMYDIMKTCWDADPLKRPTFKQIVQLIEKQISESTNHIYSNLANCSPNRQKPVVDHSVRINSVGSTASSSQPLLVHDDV

Sequence of Tyrosine-protein kinase Fyn (Homo sapiens) (P06241 2-537 limits assumed): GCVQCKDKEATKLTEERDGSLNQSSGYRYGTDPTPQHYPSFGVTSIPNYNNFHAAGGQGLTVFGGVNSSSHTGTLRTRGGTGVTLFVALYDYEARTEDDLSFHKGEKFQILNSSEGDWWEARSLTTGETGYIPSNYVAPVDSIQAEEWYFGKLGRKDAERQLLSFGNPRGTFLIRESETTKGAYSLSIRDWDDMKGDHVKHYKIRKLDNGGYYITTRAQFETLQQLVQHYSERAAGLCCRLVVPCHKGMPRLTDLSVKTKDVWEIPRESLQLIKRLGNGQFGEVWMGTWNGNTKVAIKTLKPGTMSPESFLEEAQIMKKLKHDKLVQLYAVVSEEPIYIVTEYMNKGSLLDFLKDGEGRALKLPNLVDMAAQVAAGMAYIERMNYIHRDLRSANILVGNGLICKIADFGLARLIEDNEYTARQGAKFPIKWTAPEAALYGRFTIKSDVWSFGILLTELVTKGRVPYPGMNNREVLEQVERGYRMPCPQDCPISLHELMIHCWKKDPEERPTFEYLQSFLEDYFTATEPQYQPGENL
Sequence of Insulin receptor (Homo sapiens) (P06213 28-758 limits assumed): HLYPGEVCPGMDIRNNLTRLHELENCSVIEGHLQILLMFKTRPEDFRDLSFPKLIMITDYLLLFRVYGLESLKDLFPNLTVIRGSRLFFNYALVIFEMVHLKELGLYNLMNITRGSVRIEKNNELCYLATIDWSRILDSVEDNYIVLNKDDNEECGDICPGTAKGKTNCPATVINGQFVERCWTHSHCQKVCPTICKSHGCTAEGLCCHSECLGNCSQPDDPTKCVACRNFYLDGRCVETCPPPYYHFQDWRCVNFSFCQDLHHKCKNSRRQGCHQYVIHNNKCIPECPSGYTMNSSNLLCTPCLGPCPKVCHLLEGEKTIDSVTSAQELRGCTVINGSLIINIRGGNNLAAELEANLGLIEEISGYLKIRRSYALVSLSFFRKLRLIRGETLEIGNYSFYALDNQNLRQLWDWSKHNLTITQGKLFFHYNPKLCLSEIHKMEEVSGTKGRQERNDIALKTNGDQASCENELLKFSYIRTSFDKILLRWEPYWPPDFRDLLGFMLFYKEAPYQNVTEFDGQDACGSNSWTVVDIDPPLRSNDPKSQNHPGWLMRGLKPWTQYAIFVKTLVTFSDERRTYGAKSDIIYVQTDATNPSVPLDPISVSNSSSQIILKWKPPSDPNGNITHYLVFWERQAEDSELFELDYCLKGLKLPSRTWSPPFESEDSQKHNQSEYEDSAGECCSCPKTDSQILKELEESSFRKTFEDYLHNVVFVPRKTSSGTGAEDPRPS
Sequence of Insulin receptor (Homo sapiens) (P06213 763-1382 limits assumed): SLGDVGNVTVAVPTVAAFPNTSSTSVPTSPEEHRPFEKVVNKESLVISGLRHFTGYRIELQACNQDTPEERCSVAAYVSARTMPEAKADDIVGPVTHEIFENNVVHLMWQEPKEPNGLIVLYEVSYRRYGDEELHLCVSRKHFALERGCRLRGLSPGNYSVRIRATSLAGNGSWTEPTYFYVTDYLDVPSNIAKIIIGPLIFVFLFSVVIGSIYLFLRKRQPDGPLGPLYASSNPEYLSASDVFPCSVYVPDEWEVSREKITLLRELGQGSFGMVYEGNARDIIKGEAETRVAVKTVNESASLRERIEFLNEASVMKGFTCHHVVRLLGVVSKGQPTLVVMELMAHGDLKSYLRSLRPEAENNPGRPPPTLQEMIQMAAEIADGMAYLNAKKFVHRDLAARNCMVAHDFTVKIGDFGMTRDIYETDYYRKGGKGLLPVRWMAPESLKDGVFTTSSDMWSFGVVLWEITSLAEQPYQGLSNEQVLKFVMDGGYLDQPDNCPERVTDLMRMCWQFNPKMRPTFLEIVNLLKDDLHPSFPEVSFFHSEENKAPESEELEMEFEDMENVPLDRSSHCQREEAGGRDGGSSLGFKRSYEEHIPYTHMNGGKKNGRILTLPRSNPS
Sequence of Tyrosine-protein kinase JAK2 (Homo sapiens) (O60674 whole entry): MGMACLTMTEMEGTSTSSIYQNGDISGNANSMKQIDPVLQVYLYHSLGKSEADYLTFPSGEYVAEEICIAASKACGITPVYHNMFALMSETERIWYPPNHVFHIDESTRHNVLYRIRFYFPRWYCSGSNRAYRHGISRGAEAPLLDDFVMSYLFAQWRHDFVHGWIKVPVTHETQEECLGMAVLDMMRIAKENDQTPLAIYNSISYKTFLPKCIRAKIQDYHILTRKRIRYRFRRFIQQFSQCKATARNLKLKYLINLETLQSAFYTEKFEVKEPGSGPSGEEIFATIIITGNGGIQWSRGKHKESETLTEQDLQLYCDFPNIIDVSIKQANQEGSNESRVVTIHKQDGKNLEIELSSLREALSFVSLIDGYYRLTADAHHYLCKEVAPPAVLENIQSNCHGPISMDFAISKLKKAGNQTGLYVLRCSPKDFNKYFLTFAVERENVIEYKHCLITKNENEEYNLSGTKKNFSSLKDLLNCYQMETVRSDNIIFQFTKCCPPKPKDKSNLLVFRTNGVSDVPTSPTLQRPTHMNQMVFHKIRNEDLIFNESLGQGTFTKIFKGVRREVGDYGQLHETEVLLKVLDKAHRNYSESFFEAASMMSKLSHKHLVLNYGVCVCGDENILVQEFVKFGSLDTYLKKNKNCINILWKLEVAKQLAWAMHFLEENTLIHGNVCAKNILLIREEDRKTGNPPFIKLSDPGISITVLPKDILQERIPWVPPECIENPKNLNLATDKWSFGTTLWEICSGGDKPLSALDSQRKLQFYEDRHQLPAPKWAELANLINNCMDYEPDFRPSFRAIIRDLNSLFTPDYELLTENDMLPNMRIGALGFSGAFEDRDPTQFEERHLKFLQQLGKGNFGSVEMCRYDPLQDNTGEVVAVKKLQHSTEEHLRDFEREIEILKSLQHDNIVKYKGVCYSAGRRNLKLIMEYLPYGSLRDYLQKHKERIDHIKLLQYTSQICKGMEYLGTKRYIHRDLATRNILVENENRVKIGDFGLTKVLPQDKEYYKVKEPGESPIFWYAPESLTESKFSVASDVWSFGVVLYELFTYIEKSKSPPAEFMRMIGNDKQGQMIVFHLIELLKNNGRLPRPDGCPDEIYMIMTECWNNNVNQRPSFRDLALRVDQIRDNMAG
Sequence of Tyrosine-protein kinase HCK (Homo sapiens) (P08631 2-526 limits assumed): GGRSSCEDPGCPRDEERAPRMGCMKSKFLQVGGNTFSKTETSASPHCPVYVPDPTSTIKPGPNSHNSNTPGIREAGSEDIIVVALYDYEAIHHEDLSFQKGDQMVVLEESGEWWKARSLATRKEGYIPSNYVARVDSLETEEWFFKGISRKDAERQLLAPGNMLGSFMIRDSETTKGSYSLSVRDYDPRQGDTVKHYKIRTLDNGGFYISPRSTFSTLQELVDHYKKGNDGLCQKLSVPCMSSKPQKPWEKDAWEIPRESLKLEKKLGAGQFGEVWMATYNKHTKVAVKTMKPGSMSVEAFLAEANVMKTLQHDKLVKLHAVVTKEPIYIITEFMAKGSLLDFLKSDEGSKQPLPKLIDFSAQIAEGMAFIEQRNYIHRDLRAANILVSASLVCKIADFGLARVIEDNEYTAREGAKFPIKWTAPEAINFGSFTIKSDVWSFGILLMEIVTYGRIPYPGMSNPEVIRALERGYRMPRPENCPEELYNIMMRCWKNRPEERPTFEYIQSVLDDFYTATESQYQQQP

Compound	inhibition [1] [%]	inhibition [2] [%]	inhibition [3] [%]	inhibition [4] [%]	inhibition [5] [%]	inhibition [6] [%]	inhibition [7] [%]	inhibition [8] [%]	inhibition [9] [%]	inhibition [10] [%]	inhibition [11] [%]	inhibition [12] [%]	inhibition [13] [%]	inhibition [14] [%]	inhibition [15] [%]	inhibition [16] [%]	inhibition [17] [%]	inhibition [18] [%]	inhibition [19] [%]	inhibition [20] [%]
c1ccc(Nc2ncc(-c3ccccc3)o2)cc1	15.1	6.83	13.3	7.16	5.2	4.8	6.98	2.31	2.61	0.38	1.67	8.4	8.08	1.08	1.6	-1.29	-1.89	4.68	19.8	30.9
CCOc1nccc2c1nc(-c1nonc1N)n2CC	3.27	4.58	11.4	7.26	7.09	0.75	-1.17	1.03	2.48	1.74	3.31	6.31	18.7	1.55	1.18	0.47	4.71	9.84	23.8	3.38
NC(=O)c1sc(-n2cnc3ccccc32)cc1OCc1ccccc1Br	6.19	4.21	7.03	1.53	3.04	3.07	5.25	1.82	3.4	1.35	2.17	4.07	3.98	1.97	2.84	-2.53	0.23	0.79	13.6	5.61
COc1cc2ncnc(Nc3ccc(C)c(O)c3)c2cc1OC	56.2	44.9	75.1	12.2	11	5.04	6.96	2.18	3.05	1.63	1.28	1.62	12.6	1.49	0.53	-1.17	2.14	75.4	72	9.08
Cc1nc(-c2ccccc2)n2nc(NCCCN3CCOCC3)ncc12	4.98	3.98	4.67	3.15	1.6	0.32	2.69	-0.73	1.44	0.99	1.89	3.7	4.63	0.5	1.89	-2.38	0.04	2.59	5.25	3.52
COc1cc(/C=N/Nc2ncnc3c2cnn3C(C)C)ccc1O	40.2	7.16	32.6	9.1	7.79	2.75	2.59	-1.25	2.79	1.18	5	2.44	14.2	0.62	0.55	0.75	3.25	4.03	19.8	8.94
NS(=O)(=O)c1ccc(Nc2cc(-c3cccc(O)c3)n[nH]2)cc1	2.45	5.06	11.7	5.98	5.23	3.33	3.4	6.28	2.76	2.78	4.07	4.66	7.23	1.41	1.95	-1.44	1.25	9.9	19.2	33.2
Cc1ccc2c(-c3ccnc(Nc4cccc(C(F)(F)F)c4)n3)c(-c3ccccc3)nn2n1	61	11.3	45.1	2.54	4.76	8.09	24.8	2.33	6.16	1.33	1.69	6.27	4.74	1.01	2.03	-1.71	-2.26	17.7	69.3	9.72
c1ccc(Cc2nc3ccc(Nc4ncnc5ccccc45)cc3[nH]2)cc1	5.58	3.53	11.5	2.6	3.88	3.54	8.19	2.51	3.31	0.82	1.07	1.47	5.36	1.11	1.7	-1.75	2.4	2.38	5.81	6.44
Cc1ccc(C(=O)NC2CC2)cc1-c1ccc2[nH]ncc2c1	0.93	-3.84	-2.13	29.6	-5.48	0.44	-2.94	-3.94	-4.42	-2.18	-0.97	-3.33	-8.73	-1.66	-1.51	1.08	2.55	-3.15	3.28	-5.04
COc1cc2ncnc(Nc3ccc4c(cnn4Cc4ccccc4)c3)c2cc1OC	35.7	11.4	48.5	-1.14	-0.72	2.75	3.75	0.39	2.09	0.88	1.9	4.18	2.43	1.01	1.11	-1.67	1.82	6.63	47.6	2.37
CCS(=O)(=O)c1ccc(OC)c(Nc2nccc(N(C)c3ccc4c(C)n[nH]c4c3)n2)c1	65	39.5	72.1	12.5	12.5	3.36	4.35	1.12	4.55	0.31	1.96	3.52	5.13	1.45	-0.31	-1.93	-1.6	78.7	76.8	44.2
Nc1nccc(C#Cc2cncnc2Nc2ccc(OCc3cccc(F)c3)c(Cl)c2)n1	2.19	5.32	10.2	3.97	4.12	3.13	4.44	8.14	1.12	1.89	3.09	2.03	2.27	1.73	1.57	0.41	4.42	6.4	10.6	3.65
